Laboratory results taken from PubChem BioAssay (Tox21).
Results filed as inconclusive are left out. The source made the active and inactive calls. Unless noted, calls come from the whole dose curve.

Assays:
[1] = Nuclear factor erythroid 2-related factor 2/antioxidant responsive element (Nrf2/ARE) small molecule agonists: qHTS cell viability counter screen in human keratinocytes (AID 1919968; active = well fitted curve in the direction sought with a large enough effect in the repeat runs; an effect the other way counts as inactive or inconclusive; note: nearly all actives have a fitted effect of over 55% in size)
Procedure, shortened: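 KeratinoSens cells (HaCaT keratinocytes stably carrying an ARE-luciferase reporter) were seeded at 1,500 cells/well and rested 5 h at 37 C/5% CO2. They were then exposed to compounds in DMSO for 23 h. Viability was read by CellTiter-Fluor fluorescence after 1 h.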

[2] = target: Gonadotropin-releasing hormone receptor (Homo sapiens) (UniProt P30968); assay: Human gonadotropin-releasing hormone receptor (GnRHR) small molecule agonists, calcium flux assay in GnRHR-HEK293 cells (AID 1920063); note: nearly all actives have a fitted effect of over 35% in size
Procedure, shortened: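 HEK293 cells stably expressing human GnRHR were plated 18 h at 37 °C, loaded with calcium dye 1 h at 37 °C, then given compound in agonist mode; fluorescence (Ex/Em 480/540) read kinetically for 3 min at 1 s intervals.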

[3] = target: KiSS-1 receptor (Homo sapiens) (UniProt Q969F8); assay: Human kisspeptin (KISS1R) small molecule agonists, calcium flux assay in KISS1R-HEK293 cells (AID 1920064; active = well fitted curve in the direction sought with a large enough effect in the repeat runs; an effect the other way counts as inactive or inconclusive)
Procedure, shortened: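 HEK293 cells stably expressing human KISS1R were plated 18 h at 37 °C, loaded with calcium dye for 1 h at 37 °C, then given compound by pin tool. Fluorescence (Ex/Em 480/540) was read kinetically for 3 min.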

[4] = G protein-coupled receptor (GPCR) small molecule agonists, calcium flux assay: HEK293 wild type cell line counter screen (AID 1920065)
Procedure, shortened: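 Cells were plated and cultured 18 h at 37 C/5% CO2, then loaded with calcium dye for 1 h at 37 C. Compounds in DMSO were pin-transferred in agonist mode, and fluorescence (Ex/Em 480/540) was read kinetically for 3 min at 1 s intervals.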

[5] = p53 small molecule agonists, cell-based qHTS assay with human liver microsomes (AID 1963577);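 note: p53 response element beta-lactamase reporter cells with liver microsomes plus NADPH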
Procedure, shortened: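 p53RE-bla cells; 5 h settle, 37 C/5% CO2; cpd + HLM 0.5 mg/mL + NADPH 0.5 mg/mL (final); 16 h 37 C; LiveBLAzer 2 h RT dark; fluorescence readout.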

[6] = p53 small molecule agonists, cell-based qHTS assay with rat liver microsomes: qHTS cell viability counter screen (AID 1963580); note: nearly all actives have a fitted effect of over 45% in size
Procedure, shortened: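 p53RE-bla HCT-116 cells (4,000/well) rested 5 h at 37 C, then given Tox21 compounds in DMSO with rat liver microsomes (0.5 mg/mL final) plus NADPH (0.5 mg/mL final) for 16 h at 37 C. Viability read by CellTiter-Glo luminescence after 30 min at room temperature.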

[7] = p53 small molecule agonists, cell-based qHTS assay: qHTS cell viability counter screen (AID 1963581); note: nearly all actives have a fitted effect of over 45% in size
Procedure, shortened: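 p53RE-bla HCT-116 cells were exposed to compounds for 16 h at 37 C; after the beta-lactamase FRET read in the same wells, CellTiter-Glo was added and luminescence (intracellular ATP) read after 30 min at room temperature.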

[8] = p53 small molecule agonists, cell-based qHTS assay (AID 1963582; active = well fitted activation curve with a large enough effect in the signal ratio in the repeat runs, not every such curve was filed as active; the % refers to the signal ratio)
Procedure, shortened: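 p53RE-bla beta-lactamase reporter cells rested 5 h at 37 C/5% CO2, then received compounds in DMSO by pin transfer and were incubated 16 h at 37 C. LiveBLAzer B/G FRET substrate was loaded for 2 h at room temperature before fluorescence reading.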

[9] = target: 5-hydroxytryptamine receptor 2A (Homo sapiens) (UniProt P28223); assay: 5-hydroxytryptamine receptor 2A (HTR2A) small molecule antagonists, cell-based qHTS assay (AID 1963586); note: nearly all actives have a fitted effect of over 45% in size
Procedure, shortened: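 Antagonist-mode intracellular calcium assay: DOI (4 nM) added after 5 min compound pre-incubation at room temperature to dye-loaded HTR2A-CHO cells. Fluorescence followed for 3 min, sampled every second.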

[10] = target: 5-hydroxytryptamine receptor 2A (Homo sapiens) (UniProt P28223); assay: 5-hydroxytryptamine receptor 2A (HTR2A) small molecule agonists, cell-based qHTS assay (AID 1963587); note: nearly all actives have a fitted effect of over 30% in size
Procedure, shortened: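 HTR2A-CHO cells, plated 18 h at 37 C/5% CO2, dye-loaded 1 h at 37 C; compounds in DMSO added by pin tool (agonist mode). Intracellular calcium flux read as kinetic fluorescence on FDSS over 2 min at 1 s intervals.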

[11] = target: Muscarinic acetylcholine receptor M1 (Homo sapiens) (UniProt P11229); assay: Cholinergic receptor muscarinic 1 (CHRM1) small molecule antagonists, cell-based qHTS assay (AID 1963588); note: nearly all actives have a fitted effect of over 40% in size
Procedure, shortened: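 CHRM1-CHO calcium-flux assay, antagonist mode. Cells were seeded 18 h, dye-loaded 1 h at 37 C and given compound for 5 min at RT, then acetylcholine was added at 50nM. FDSS fluorescence was read 3 min; 15 concentrations, three runs.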

[12] = target: Muscarinic acetylcholine receptor M1 (Homo sapiens) (UniProt P11229); assay: Cholinergic receptor muscarinic 1 (CHRM1) small molecule agonists, cell-based qHTS assay (AID 1963589); note: nearly all actives have a fitted effect of over 35% in size
Procedure, shortened: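 CHO cells stably expressing human CHRM1, seeded 18 h at 37 C/5% CO2, dye-loaded 1 h at 37 C, then given compound in agonist mode; intracellular calcium fluorescence read kinetically at 1 s intervals. Fifteen concentrations, three independent runs.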

[13] = cAMP Responsive Elements (CRE) small molecule agonists, cell-based qHTS assay (AID 1963590)
Procedure, shortened: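 CRE-bla HEK 293T cells in DMEM with 10% dialyzed FBS, NEAA, pyruvate and 25 mM HEPES were plated 18 h at 37 C/5% CO2, then exposed to compounds in DMSO for 3 h before LiveBLAzer B/G FRET substrate addition.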

[14] = cAMP Responsive Elements (CRE) small molecule antagonists, cell-based qHTS assay (AID 1963591; active = well fitted inhibition curve with a large enough effect in the signal ratio in the repeat runs, not every such curve was filed as active; the % refers to the signal ratio)
Procedure, shortened: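 CRE-bla HEK293T cells were plated 18 h at 37 °C/5% CO2, pinned with compound in DMSO, then stimulated with NKH477 at 0.25 uM final for 3 h. LiveBLAzer B/G FRET substrate was added and plates incubated 2 h at room temperature.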

[15] = target: Beta-2 adrenergic receptor (Homo sapiens) (UniProt P07550); assay: Adrenergic beta2 receptor (ADRB2) small molecule antagonists, cell-based qHTS assay (AID 1963592); note: series mostly up to about 92 µM; nearly all actives have a fitted effect of over 50% in size
Procedure, shortened: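 Cells (CHO, stable ADRB2 overexpression) incubated 18-20hr at 37C; compounds added from DMSO; agonist mix (1nM isoproterenol, 100uM IBMX, 25uM Ro-20-1724) added; 0.5hr RT; d2-cAMP and anti-cAMP-cryptate added; 1hr RT; 665/615 nm read.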

[16] = target: Beta-2 adrenergic receptor (Homo sapiens) (UniProt P07550); assay: Adrenergic beta2 receptor (ADRB2) small molecule agonists, cell-based qHTS assay (AID 1963593); note: potency is the fitted concentration of half-maximal effect;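 for activation: CHO cells stably overexpressing human ADRB2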
Procedure, shortened: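 CHO cells stably over-expressing ADRB2 were plated overnight at 37C, then dosed with compounds plus a stimulation mix containing 100uM IBMX and 25uM Ro-20-1724 for 0.5hr at room temperature. cAMP was measured by HTRF competition, 1hr.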

[17] = target: D(2) dopamine receptor (Homo sapiens) (UniProt P14416); assay: Dopamine D2 receptor (DRD2) small molecule agonists, cell-based qHTS assay (AID 1963594); note: nearly all actives have a fitted effect of over 35% in size
Procedure, shortened: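 HEK293 cells stably expressing DRD2 were cultured 24 h at 37 C, then given Ro20-1724 (0.1 mM final) and compounds for 10 min at room temperature. NKH477 (200nM) was then added for 30 min. cAMP was read by HTRF.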

[18] = target: D(2) dopamine receptor (Homo sapiens) (UniProt P14416); assay: Dopamine D2 receptor (DRD2) small molecule antagonists, cell-based qHTS assay (AID 1963595; active = well fitted inhibition curve with a large enough effect in the signal ratio in the repeat runs, with a control signal flat; the % refers to the signal ratio)
Procedure, shortened: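 Readout: HTRF cAMP, cAMP-d2 competing with cellular cAMP for anti-cAMP cryptate, read after 1 h. Cells: DRD2-HEK293. Conditions: 0.1 mM Ro20-1724, 12 nM quinpirole, 200 nM NKH477, 30 min RT.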

[19] = p53 small molecule agonists, cell-based qHTS assay with rat liver microsomes (AID 1963578)
Procedure, shortened: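 Rat liver microsome activation: microsomes 0.5 mg/mL, NADPH 0.5 mg/mL final; p53RE-bla cells, 16 h 37 C; LiveBLAzer readout, 2 h RT dark.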

[20] = p53 small molecule agonists, cell-based qHTS assay with human liver microsomes: qHTS cell viability counter screen (AID 1963579); note: nearly all actives have a fitted effect of over 45% in size
Procedure, shortened: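 Luminescent CellTiter-Glo read-out, 30 min at room temperature, gauged cytotoxicity in p53RE-bla cells exposed 16 h at 37 C to DMSO-dissolved compounds with metabolic activation by human liver microsomes and NADPH, each 0.5 mg/mL final.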
% is set by controls: 0 for no effect and ±100 for the full control effect.

Beta-2 adrenergic receptor (Homo sapiens), sequence (P07550 whole entry, looked up): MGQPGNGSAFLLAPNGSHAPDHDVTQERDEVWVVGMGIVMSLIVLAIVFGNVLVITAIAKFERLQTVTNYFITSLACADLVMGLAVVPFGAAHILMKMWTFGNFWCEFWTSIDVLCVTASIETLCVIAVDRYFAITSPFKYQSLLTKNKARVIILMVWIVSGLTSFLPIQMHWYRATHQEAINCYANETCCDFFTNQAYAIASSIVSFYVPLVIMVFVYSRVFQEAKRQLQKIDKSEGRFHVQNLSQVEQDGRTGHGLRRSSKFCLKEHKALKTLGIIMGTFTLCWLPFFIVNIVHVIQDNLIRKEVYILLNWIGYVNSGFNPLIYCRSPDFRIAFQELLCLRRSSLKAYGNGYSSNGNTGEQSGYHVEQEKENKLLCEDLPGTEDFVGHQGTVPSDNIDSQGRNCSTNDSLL
5-hydroxytryptamine receptor 2A (Homo sapiens), sequence (P28223 whole entry, looked up): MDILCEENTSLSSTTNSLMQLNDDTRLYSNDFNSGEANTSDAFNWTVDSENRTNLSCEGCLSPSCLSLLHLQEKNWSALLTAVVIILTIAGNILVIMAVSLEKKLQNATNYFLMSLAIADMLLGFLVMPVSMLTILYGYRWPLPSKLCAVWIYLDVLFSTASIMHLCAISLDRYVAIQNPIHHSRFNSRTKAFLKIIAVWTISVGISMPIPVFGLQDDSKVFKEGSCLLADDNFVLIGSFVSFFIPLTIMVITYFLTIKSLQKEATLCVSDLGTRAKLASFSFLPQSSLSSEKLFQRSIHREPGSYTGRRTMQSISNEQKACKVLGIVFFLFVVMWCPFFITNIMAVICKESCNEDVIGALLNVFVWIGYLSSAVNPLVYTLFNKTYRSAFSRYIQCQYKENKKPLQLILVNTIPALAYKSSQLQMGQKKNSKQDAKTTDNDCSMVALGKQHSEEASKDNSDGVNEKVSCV
Muscarinic acetylcholine receptor M1 (Homo sapiens), sequence (P11229 whole entry, looked up): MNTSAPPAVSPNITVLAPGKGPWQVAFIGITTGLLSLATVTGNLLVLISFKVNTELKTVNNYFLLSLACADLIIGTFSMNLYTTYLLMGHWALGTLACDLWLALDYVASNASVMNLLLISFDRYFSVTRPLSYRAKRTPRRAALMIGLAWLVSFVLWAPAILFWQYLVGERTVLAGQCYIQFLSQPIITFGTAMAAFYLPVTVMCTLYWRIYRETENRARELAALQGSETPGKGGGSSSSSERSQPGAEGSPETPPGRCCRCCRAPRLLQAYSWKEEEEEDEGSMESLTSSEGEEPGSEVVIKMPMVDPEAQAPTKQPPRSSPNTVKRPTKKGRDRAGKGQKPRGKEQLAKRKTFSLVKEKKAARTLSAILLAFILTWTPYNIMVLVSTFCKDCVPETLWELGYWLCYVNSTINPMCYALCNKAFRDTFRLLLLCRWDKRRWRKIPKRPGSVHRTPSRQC
Gonadotropin-releasing hormone receptor (Homo sapiens), sequence (P30968 whole entry, looked up): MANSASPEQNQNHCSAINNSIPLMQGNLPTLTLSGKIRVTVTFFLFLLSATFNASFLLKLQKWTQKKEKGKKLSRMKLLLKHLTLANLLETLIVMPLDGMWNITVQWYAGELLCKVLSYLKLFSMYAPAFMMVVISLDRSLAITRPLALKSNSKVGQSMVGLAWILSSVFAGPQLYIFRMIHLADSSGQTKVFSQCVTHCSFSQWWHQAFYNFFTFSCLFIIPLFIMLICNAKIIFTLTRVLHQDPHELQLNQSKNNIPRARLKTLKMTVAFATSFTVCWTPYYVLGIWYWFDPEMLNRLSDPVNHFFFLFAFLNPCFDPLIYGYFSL
D(2) dopamine receptor (Homo sapiens), sequence (P14416 whole entry, looked up): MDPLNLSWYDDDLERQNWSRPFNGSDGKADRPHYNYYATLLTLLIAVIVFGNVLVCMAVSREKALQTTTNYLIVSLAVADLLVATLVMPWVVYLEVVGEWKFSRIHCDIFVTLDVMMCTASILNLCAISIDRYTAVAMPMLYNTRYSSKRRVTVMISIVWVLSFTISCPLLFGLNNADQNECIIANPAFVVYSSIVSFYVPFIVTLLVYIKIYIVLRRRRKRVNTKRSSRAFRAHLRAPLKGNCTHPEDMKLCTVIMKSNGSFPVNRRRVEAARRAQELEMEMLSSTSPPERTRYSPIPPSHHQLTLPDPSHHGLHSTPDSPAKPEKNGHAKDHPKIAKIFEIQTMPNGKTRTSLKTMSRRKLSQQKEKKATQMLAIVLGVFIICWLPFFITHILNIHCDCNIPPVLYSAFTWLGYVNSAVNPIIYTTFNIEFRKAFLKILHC
KiSS-1 receptor (Homo sapiens), sequence (Q969F8 whole entry, looked up): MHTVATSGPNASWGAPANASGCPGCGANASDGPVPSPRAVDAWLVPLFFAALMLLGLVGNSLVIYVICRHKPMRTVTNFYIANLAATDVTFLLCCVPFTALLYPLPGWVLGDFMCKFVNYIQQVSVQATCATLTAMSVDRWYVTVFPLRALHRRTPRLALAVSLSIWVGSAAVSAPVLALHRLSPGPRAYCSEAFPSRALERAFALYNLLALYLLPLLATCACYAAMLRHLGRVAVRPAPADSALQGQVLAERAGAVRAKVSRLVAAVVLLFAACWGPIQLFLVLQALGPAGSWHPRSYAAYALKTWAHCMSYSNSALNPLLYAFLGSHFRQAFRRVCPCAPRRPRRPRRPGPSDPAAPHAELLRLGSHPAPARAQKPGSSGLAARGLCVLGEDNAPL

CCCCNC1CC(C)(C)NC(C)(C)C1
inactive: Potency [1] | Potency [2] | Potency [3] | Potency [4] | Potency [5] | Potency [6] | Potency [7] | Potency [8] | Potency [9] | Potency [10] | Potency [11] | Potency [12] | Potency [13] | Potency [14] | Potency [15] | Potency [16] | Potency [17] | Potency [18]

CCNc1nc(NC(C)CC)nc(OC)n1 (centres undefined)
inactive: Potency [1] | Potency [2] | Potency [3] | Potency [4] | Potency [5] | Potency [6] | Potency [7] | Potency [8] | Potency [9] | Potency [10] | Potency [11] | Potency [12] | Potency [13] | Potency [16] | Potency [17] | Potency [18]

Clc1cc(Cl)c2c(c1)N=C1CCCCCN1C2
inactive: Potency [1] | Potency [2] | Potency [3] | Potency [4] | Potency [19] | Potency [20] | Potency [6] | Potency [8] | Potency [9] | Potency [10] | Potency [12] | Potency [15] | Potency [16] | Potency [17]

O=C(NO)c1ccccc1
inactive: Potency [1] | Potency [2] | Potency [3] | Potency [4] | Potency [19] | Potency [6] | Potency [7] | Potency [12] | Potency [18]
active: Potency [16] 20.7 µM

CCCCCCCCCCCCN(CCCCCCCCCCCC)CCCCCCCCCCCC
inactive: Potency [1] | Potency [2] | Potency [3] | Potency [4] | Potency [19] | Potency [20] | Potency [7] | Potency [8] | Potency [9] | Potency [10] | Potency [11] | Potency [12] | Potency [13] | Potency [15] | Potency [16] | Potency [17] | Potency [18]

CC(=O)OC/C=C(/C)CCC=C(C)C
inactive: Potency [1] | Potency [2] | Potency [3] | Potency [4] | Potency [20] | Potency [6] | Potency [7] | Potency [8] | Potency [9] | Potency [10] | Potency [11] | Potency [12] | Potency [13] | Potency [14] | Potency [15] | Potency [16] | Potency [17]

NC[C@H]1O[C@H](O[C@H]2[C@H](O)[C@@H](O[C@H]3O[C@H](CO)[C@@H](O)[C@H](N)[C@H]3O)[C@H](N)C[C@@H]2N)[C@H](O)[C@@H](O)[C@@H]1O
inactive: activity change, negative = cytotoxicity [1] 2.11% [at 8.39 µM] | activity change [2] -0.795% [at 5.22 µM, hits give high values] | activation [3] 3.49% [at 6.97 µM] | activation [4] -1.23% [at 5.23 µM] | activation [19] 6.15% [at 5.99 µM] | activity change, negative = cytotoxicity [20] 4.31% [at 5.99 µM] | activity change, negative = cytotoxicity [6] 3.51% [at 5.99 µM] | activity change, negative = cytotoxicity [7] 2.96% [at 5.99 µM] | activity change, negative = inhibition [14] -1.06% [at 8.39 µM] | activity change, negative = inhibition [15] 0.292% [at 8.39 µM] | activation [17] 0% [at 8.39 µM] | activity change, negative = inhibition [18] -3.37% [at 8.38 µM]

C=CCCCCCCC=C
inactive: Potency [1] | Potency [2] | Potency [3] | Potency [4] | Potency [5] | Potency [20] | Potency [6] | Potency [7] | Potency [8] | Potency [10] | Potency [12] | Potency [13] | Potency [14] | Potency [15] | Potency [17]
